Results filed as inconclusive are left out. Active and inactive are the calls of the source. Unless noted, the call rests on the fitted dose curve; in most records, active means well fitted curve in either direction with a large enough effect (not every such curve was filed as active); inconclusive means small, poorly fitted or top-dose-only effect, or another doubt; inactive means flat fitted curve, though single readings scatter.
Key:
[1] = target: Lysosomal acid glucosylceramidase (Homo sapiens) (UniProt P04062); test: Glucocerebrosidase-p2 (AID 348; in the data active means potency below about 10 µM; further: potency means the concentration at half of the fitted maximal effect); settings: purified GBA, blue fluorogenic substrate, 40 min
Procedure, shortened: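 Normal human glucocerebrosidase (0.2 nM) with blue fluorogenic substrate (80 uM final) in citrate/phosphate pH 5.9 with 10mM sodium taurocholate, 0.01% tween-20; 40 min RT, NaOH/glycine stop; fluorescence Ex 365/Em 440; AC50 from a titration from 0.6 nM upwards.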

[2] = AP1 Signaling Pathway (AID 357); settings: ME-180 AP-1-bla reporter, EGF-induced, beta-lactamase ratio, 5 h; at 7.69 µM (top of the series) unless noted;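 further: ME-180 reporter cells stimulated with EGF at its EC50 level; on the % scale 0 is the no-effect control and ±100 the full control effect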
Procedure, shortened: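 Titration-series screen for positive or negative modulators of EC50 EGF-induced signaling in ME-180 cells carrying an AP-1-driven beta-lactamase reporter. After 5 hours at 37 degrees Celsius, CCF4 460nm/530nm emission ratio gave %Activity; AC50 values derived.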

[3] = target: Cytochrome P450 1A2 (Homo sapiens) (UniProt P05177); test: p450-cyp1a2 (AID 410; calls by dose curve; further: potency means the concentration at half of the fitted maximal effect;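 on activity change, negative = inhibition: -100% = full effect of reference inhibitor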); settings: recombinant CYP1A2, luciferin-ME demethylation, luminescence; series mostly up to 57 µM
Procedure, shortened: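 Read-out is luminescence from luciferin produced by CYP1A2 demethylation of Luciferin-ME (100uM, at Km). Detection reagent stopped the 60 min NADPH-dependent reaction; signals were normalized to 57 uM furafylline.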

[4] = NFAT Signaling Pathway (AID 444); settings: Jurkat NFAT-bla M1, carbachol, beta-lactamase ratio, 5 h; at 7.69 µM (top of the series) unless noted;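 further: carbachol stimulus at about its EC50 of 1 µM final; on the % scale 0 is the no-effect control and ±100 the full control effect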
Procedure, shortened: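 Jurkat cells with NFAT-driven β-lactamase reporter and co-expressed M1 receptor, stimulated with carbachol (final 1 uM, ~EC50), compound titration, 5 h at 37 °C. CCF4 loaded 1 h at RT; 460/530 nm ratio gave %activity and AC50.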

[5] = Stat Signaling Pathway (AID 446); settings: ME-180 (cervical carcinoma) SIE beta-lactamase reporter, IL-6 stimulated, 5 h; at 7.69 µM (top of the series) unless noted;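 further: ME-180 cervical cancer cells given 40 pM IL-6 alongside compound; SIE-controlled beta-lactamase reporter measured as 460/530 nm FRET emission ratio; on the % scale 0 is the no-effect control and ±100 the full control effect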
Procedure, shortened: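 Emission at 460 and 530 nm (excitation 405 nm) reports SIE-controlled beta-lactamase in ME-180 cells. Cells received compound with 40 pM IL-6 for 5 hrs at 37 C; data scaled between 300 pM IL-6 and 125 nM JAK-inhibitor controls.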

[6] = target: Glucocorticoid receptor (Homo sapiens) (UniProt P04150); test: GR-EFC Redistribution (AID 451; calls by dose curve; further: potency means the concentration at half of the fitted maximal effect); settings: CHO-K1 GR-EFC translocation, beta-gal luminescence, 2 h
Procedure, shortened: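 CHO-K1 cells expressing nuclear EA and GR-ED fragments of b-gal; compounds titrated up to 46 uM final, 2 h at 37 C. GR nuclear translocation read as complemented b-gal luminescence after 1 h RT detection.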

[7] = target: Mitogen-activated protein kinase 10 (Mus musculus) (UniProt Q61831); test: JNK3 AlphaScreen Assay (AID 530); settings: JNK3 lysate, c-Jun phosphorylation; series mostly up to 57.1 µM;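 further: kinase came from lysate of stimulated human HepG2 cells; signal reports phosphorylation of biotinylated GST-cJun 1-79 at Ser73 with 10 µM ATP; on the % scale 0 is the no-effect control and ±100 the full control effect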
Procedure, shortened: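 HepG2 lysate (IL-1b/TNFa pre-activated) + biotin-GST-cJun 1-79 + anti-pSer73 cJun; cpd titration, 15 min RT; ATP 10 uM start; Tris pH 7.6, MgCl2, DTT, vanadate; beads in EDTA buffer; AlphaScreen.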

[8] = target: 3',5'-cyclic-AMP phosphodiesterase 4B (Homo sapiens) (UniProt Q07343); test: qHTS Assay for Inhibitors of PDE-IV (AID 607; active means well fitted activation curve with a large enough effect in the main read-out, with a control signal flat, not every such curve was filed as active; further: % of control where 0% means no effect); settings: HEK293 ACTOne CNG channel cells, membrane potential fluorescence; series mostly up to 22.9 µM
Procedure, shortened: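 The readout is membrane depolarisation from a cAMP-sensing CNG channel, detected with a potential dye at ex 535/em 590. Cells were HEK293-derived (endogenous PDE-IV) at 1000 cells/well, titrated up to 22.9 uM final.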

[9] = Primary qHTS for small molecule stabilizers of the endoplasmic reticulum resident proteome: Secreted ER Calcium Modulated Protein (SERCaMP) assay (AID 1508630; active means well fitted curve in the direction sought with a large enough effect; an effect the other way counts as inactive or inconclusive; further: on the % scale 0 is the no-effect control and ±100 the full control effect); settings: SH-SY5Y GLuc-SERCaMP (Gaussia luciferase released on ER calcium loss) secretion, thapsigargin, luminescence; series mostly up to 38.4 µM
Procedure, shortened: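 The SH-SY5Y reporter protocol was run at 3 concentrations up to 38.3 uM (primary) or 11 concentrations (follow-up): 16 h compound, 100 nM thapsigargin for 4 h, then extracellular luciferase luminescence.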

[10] = target: Cytochrome P450 3A4 (Homo sapiens) (UniProt P08684); test: qHTS Assay for Activators of Cytochrome P450 3A4 (AID 885; active means well fitted curve in the direction sought with a large enough effect; an effect the other way counts as inactive or inconclusive; further: nearly all actives have a fitted effect of over 65% in size); settings: recombinant CYP3A4, Luciferin-PPXE luminescence, 60 min; series mostly up to 57.1 µM
Procedure, shortened: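 Activators are scored by enhanced luminescence from CYP3A4 conversion of luciferin-PPXE (25uM, equal to KM) to luciferin, after 60 min at RT with an NADPH-regenerating system.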

[11] = target: Ubiquitin carboxyl-terminal hydrolase 1 (Homo sapiens) (UniProt O94782); test: Inhibitors of USP1/UAF1: Pilot qHTS (AID 504865; active means well fitted curve in the direction sought with a large enough effect; an effect the other way counts as inactive or inconclusive;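 further: rhodamine fluorescence freed from ubiquitin-rhodamine substrate followed over time; top concentration of the series differs between compounds; on the % scale 0 is the no-effect control and ±100 the full control effect; nearly all actives have a fitted effect of over 35% in size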); settings: purified USP1/UAF1, Ub-rhodamine cleavage fluorescence; series mostly up to 54.9 µM
Procedure, shortened: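 1nM USP1/UAF1 + cpd, 15 min RT; start w/ Ub-Rho 150nM final; kinetic FL 480/540 nm, 6 reads q60 s. Buffer 50mM HEPES pH 7.8, 0.5mM EDTA, 1mM TCEP, 0.01% Tween-20, 0.1 mg/ml BSA.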

[12] = Confirmation and Secondary Assay for Modulators of Hemoglobin Beta Chain Splicing at IVS2 654 locus (AID 910; active means well fitted curve in the direction sought with a large enough effect; an effect the other way counts as inactive or inconclusive;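 further: HeLa cells stably carrying EGFP split by mutant beta-globin IVS2-654 intron; % of control where 0% means no effect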); settings: HeLa EGFP-654 splicing reporter, GFP fluorescence, 48 h; series mostly up to 38.3 µM
Procedure, shortened: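 HeLa cells stably expressing EGFP interrupted by β-globin IVS2-654 intron, seeded overnight in Opti-MEM/2% FCS, then treated 2 days at 37 °C. Restored splicing read as total peak GFP intensity per well by laser scanning cytometry (488 nm excitation, 500–520 nm emission); 500 nM antisense PNA as control.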

[13] = Confirmation and Secondary Assay for Modulators of Hemoglobin Beta Chain Splicing at IVS2 705 locus (AID 930; active means well fitted curve in the direction sought with a large enough effect; an effect the other way counts as inactive or inconclusive;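 further: HeLa cells stably expressing the EGFP-705 splicing reporter; GFP fluorescence per well restored by corrected splicing of the IVS2-705 intron in EGFP; % of control where 0% means no effect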); settings: HeLa EGFP-705 splicing reporter, GFP fluorescence, 48 h; series mostly up to 38.3 µM
Procedure, shortened: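 HeLa cells stably carrying EGFP interrupted by mutant beta-globin intron 2 (IVS2-705) treated 2 days at 37C with compound; 500 nM antisense PNA as control. Correct splicing read as total peak GFP intensity per well by laser-scanning cytometry.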

[14] = target: Glucocorticoid receptor (Homo sapiens) (UniProt P04150); test: GR-GFP Redistribution (AID 450;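 active means compounds whose dose series gives a full or clear partial fitted curve of increased nuclear translocation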; further: potency means the concentration at half of the fitted maximal effect); settings: U2OS GR-GFP nuclear translocation, laser cytometry, 2 h

3',5'-cyclic-AMP phosphodiesterase 4B (Homo sapiens), sequence (Q07343 whole entry, looked up): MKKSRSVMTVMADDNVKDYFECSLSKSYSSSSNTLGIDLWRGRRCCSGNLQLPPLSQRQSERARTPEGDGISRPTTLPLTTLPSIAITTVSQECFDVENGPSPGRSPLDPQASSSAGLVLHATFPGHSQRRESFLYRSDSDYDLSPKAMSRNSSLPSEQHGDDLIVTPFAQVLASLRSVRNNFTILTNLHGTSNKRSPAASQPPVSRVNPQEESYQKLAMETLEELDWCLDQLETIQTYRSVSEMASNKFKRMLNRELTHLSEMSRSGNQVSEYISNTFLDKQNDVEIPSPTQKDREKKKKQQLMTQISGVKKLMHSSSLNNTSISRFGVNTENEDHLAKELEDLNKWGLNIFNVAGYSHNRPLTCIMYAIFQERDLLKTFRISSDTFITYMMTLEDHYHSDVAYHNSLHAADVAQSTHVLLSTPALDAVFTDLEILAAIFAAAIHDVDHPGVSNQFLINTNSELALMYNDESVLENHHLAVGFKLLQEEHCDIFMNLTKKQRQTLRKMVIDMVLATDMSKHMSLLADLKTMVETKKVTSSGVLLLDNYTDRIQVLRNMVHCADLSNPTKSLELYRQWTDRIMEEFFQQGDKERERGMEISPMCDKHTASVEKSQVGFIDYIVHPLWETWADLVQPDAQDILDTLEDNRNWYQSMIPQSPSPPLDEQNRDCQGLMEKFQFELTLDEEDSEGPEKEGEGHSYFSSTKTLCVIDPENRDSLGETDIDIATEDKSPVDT
Glucocorticoid receptor (Homo sapiens), sequence (P04150 whole entry, looked up, the tested form may be a part): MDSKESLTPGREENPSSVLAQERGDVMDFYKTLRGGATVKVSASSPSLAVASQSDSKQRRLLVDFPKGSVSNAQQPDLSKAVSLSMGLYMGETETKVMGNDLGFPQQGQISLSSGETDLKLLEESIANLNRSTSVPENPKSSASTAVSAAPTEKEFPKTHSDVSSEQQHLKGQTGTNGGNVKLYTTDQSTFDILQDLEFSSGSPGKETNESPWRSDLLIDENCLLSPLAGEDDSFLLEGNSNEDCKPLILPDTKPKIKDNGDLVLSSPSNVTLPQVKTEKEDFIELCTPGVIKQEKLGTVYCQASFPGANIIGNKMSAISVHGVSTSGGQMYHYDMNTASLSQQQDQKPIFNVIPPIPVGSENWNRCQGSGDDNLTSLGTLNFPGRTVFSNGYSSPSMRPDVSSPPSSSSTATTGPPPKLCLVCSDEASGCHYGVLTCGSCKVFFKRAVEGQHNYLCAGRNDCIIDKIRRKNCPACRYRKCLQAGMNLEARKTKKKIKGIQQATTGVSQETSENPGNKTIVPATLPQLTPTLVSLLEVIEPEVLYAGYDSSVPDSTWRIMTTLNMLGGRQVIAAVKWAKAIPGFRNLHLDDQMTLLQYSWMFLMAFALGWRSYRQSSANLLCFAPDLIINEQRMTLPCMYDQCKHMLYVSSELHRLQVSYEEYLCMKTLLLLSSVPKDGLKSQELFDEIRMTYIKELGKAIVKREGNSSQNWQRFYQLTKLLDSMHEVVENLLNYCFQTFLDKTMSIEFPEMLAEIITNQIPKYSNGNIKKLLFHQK
Cytochrome P450 1A2 (Homo sapiens), sequence (P05177 whole entry, looked up): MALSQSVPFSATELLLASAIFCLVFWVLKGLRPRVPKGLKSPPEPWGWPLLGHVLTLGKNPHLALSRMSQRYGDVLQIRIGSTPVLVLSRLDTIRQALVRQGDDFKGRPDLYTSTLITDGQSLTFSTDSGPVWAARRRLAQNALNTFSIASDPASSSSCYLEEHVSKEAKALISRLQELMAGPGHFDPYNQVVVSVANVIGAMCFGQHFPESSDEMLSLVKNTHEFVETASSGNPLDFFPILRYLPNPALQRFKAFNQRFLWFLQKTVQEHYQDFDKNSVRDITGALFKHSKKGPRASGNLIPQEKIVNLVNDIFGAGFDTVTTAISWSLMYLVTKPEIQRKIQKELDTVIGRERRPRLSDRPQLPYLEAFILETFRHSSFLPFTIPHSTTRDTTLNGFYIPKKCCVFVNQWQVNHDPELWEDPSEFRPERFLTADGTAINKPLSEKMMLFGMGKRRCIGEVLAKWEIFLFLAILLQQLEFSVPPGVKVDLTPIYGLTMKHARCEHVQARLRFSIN
Lysosomal acid glucosylceramidase (Homo sapiens), sequence (P04062 whole entry, looked up): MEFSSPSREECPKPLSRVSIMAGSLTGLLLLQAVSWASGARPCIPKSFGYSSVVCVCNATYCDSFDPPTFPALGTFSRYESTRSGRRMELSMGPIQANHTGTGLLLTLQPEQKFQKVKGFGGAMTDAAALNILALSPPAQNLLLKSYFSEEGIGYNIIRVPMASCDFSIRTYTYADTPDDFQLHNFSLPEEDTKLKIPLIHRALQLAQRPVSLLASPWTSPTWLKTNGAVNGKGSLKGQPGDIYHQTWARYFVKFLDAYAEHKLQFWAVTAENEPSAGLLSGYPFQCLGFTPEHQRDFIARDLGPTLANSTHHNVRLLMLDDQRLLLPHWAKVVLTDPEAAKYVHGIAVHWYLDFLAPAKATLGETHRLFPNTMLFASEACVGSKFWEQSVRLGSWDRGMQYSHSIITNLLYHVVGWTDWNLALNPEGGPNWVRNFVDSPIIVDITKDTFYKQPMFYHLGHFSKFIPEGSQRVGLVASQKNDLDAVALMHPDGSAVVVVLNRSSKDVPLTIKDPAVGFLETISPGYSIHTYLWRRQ
Ubiquitin carboxyl-terminal hydrolase 1 (Homo sapiens), sequence (O94782 whole entry, looked up): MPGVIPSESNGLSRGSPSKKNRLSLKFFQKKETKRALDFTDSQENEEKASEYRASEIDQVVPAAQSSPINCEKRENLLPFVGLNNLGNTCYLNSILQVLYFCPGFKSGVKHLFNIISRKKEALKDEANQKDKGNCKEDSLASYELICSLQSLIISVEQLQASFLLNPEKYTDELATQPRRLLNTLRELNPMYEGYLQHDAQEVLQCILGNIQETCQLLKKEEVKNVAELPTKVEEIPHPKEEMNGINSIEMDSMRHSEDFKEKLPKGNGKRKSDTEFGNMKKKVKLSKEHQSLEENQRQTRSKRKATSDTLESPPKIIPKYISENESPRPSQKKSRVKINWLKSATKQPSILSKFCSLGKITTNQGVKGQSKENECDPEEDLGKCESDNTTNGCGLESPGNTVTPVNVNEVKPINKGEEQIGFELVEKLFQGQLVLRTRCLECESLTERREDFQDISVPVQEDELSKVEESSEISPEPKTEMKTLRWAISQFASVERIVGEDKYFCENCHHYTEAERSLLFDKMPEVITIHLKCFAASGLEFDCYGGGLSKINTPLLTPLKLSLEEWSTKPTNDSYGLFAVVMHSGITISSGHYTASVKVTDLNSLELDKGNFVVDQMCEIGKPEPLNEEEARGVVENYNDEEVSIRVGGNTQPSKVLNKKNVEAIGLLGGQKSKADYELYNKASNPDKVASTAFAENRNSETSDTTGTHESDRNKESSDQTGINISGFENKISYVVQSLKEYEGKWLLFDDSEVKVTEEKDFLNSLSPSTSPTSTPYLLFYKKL
Cytochrome P450 3A4 (Homo sapiens), sequence (P08684 whole entry, looked up): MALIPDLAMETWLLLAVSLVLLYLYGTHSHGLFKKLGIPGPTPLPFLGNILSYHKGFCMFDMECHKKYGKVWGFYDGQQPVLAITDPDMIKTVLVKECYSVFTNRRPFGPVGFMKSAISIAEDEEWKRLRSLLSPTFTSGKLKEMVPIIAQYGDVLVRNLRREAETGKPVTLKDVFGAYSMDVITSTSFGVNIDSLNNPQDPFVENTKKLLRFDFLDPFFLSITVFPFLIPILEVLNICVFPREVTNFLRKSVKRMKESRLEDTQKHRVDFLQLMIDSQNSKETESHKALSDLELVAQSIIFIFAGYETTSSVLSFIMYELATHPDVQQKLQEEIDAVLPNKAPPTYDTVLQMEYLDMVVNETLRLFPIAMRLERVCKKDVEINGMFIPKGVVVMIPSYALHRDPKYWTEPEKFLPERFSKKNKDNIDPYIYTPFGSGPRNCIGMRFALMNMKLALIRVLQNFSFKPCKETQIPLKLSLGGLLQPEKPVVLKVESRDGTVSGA

O=C(c1cnccn1)N1CCC2(CC1)CN(Cc1nccs1)C2
inactive: Potency [1] > 11.4 µM | activity change, negative = inhibition [2] -5.34% | Potency [3] | activity change, negative = inhibition [4] -5.05% | activity, negative = inhibition [5] -2.27% | Potency [6] > 46 µM | Potency [7] | Potency [8] | outcome [9]

CS(=O)(=O)N1CCC2(CCN(Cc3nccs3)CC2)CC1
inactive: Potency [1] > 11.4 µM | activity change, negative = inhibition [2] 3.17% | Potency [3] | activity change, negative = inhibition [4] 9.85% | activity, negative = inhibition [5] -5.91% | Potency [6] > 46 µM | Potency [7] | Potency [8] | outcome [9]

CC(=O)N1CCC2(CC1)CCN(c1cccc(-c3ccccc3)c1)CC2
inactive: Potency [1] > 11.4 µM | activity change, negative = inhibition [2] -13.2% | activity change, negative = inhibition [4] 16.7% | activity, negative = inhibition [5] 18.6% | Potency [6] > 46 µM | Potency [7] | Potency [8] | outcome [9]
active: Potency [3] 3.98 µM

Cn1cc(-c2nc3cncnc3n(CCN)c2=O)c2ccccc21
inactive: Potency [1] > 11.4 µM | activity change, negative = inhibition [2] 0.818% | activity change, negative = inhibition [4] 3.03% | activity, negative = inhibition [5] 0.835% | Potency [6] > 46 µM | Potency [7] | Potency [8] | Potency [10] | Potency [11] | outcome [9]
active: Potency [3] 6.31 µM

CN(C)C(=O)c1ccc(-c2nc(N(C)Cc3ccco3)c3ccccc3n2)cc1
inactive: Potency [1] > 11.4 µM | activity change, negative = inhibition [2] -14.5% | activity change, negative = inhibition [4] 18.1% | activity, negative = inhibition [5] 3.3% | Potency [6] > 46 µM | Potency [7] | Potency [12] | outcome [13] | Potency [11] | outcome [9]
active: Potency [3] 7.94 µM

O=C(Nc1ccccc1)N1CC2(CCN(C(=O)c3cnccn3)CC2)C1
active: Potency [3] 20 µM
inactive: Potency [1] > 11.4 µM | activity change, negative = inhibition [2] -11.2% | activity change, negative = inhibition [4] 4.45% | activity, negative = inhibition [5] 2.96% | Potency [6] > 46 µM | Potency [7] | Potency [8] | outcome [9]

COC(=O)N1CCC2(CCCN(C(=O)Nc3ccccc3)C2)CC1
inactive: Potency [1] > 11.4 µM | activity change, negative = inhibition [2] -8.56% | Potency [3] | activity change, negative = inhibition [4] 8.44% | activity, negative = inhibition [5] -0.296% | Potency [6] > 46 µM | Potency [7] | Potency [8] | outcome [9]

O=C(c1cnccn1)N1CCC2(CCCN(c3ccc(-c4ccccc4)cc3)C2)CC1
inactive: Potency [1] > 11.4 µM | activity change, negative = inhibition [2] -27.9% | activity change, negative = inhibition [4] -14.8% | activity, negative = inhibition [5] 8.97% | Potency [6] > 46 µM | Potency [7] | Potency [8] | outcome [9]
active: Potency [3] 25.1 µM

COC(=O)N1CCC2(CC1)CN(C(=O)Nc1cccc(F)c1)C2
inactive: Potency [1] > 11.4 µM | activity change, negative = inhibition [2] -2.84% | Potency [3] | activity change, negative = inhibition [4] 0.322% | activity, negative = inhibition [5] -2.22% | Potency [6] > 46 µM | Potency [7] | Potency [8] | outcome [9]

COCC(=O)N1CCC2(CC1)CN(Cc1ccccc1OC)C2
inactive: Potency [1] > 11.4 µM | activity change, negative = inhibition [2] -2.68% | Potency [3] | activity change, negative = inhibition [4] 9.66% | activity, negative = inhibition [5] 14.6% | Potency [6] > 46 µM | Potency [7] | Potency [8] | outcome [9]

CS(=O)(=O)N1CCC2(CCCN(c3ncccn3)C2)CC1
active: Potency [3] 15.8 µM
inactive: Potency [1] > 11.4 µM | activity change, negative = inhibition [2] 1.67% | activity change, negative = inhibition [4] 2.98% | activity, negative = inhibition [5] -8.29% | Potency [6] > 46 µM | Potency [7] | Potency [8] | outcome [9]

O=C(c1csnn1)N1CCC2(CCN(Cc3nccs3)CC2)CC1
inactive: Potency [1] > 11.4 µM | activity change, negative = inhibition [2] -7.97% | Potency [3] | activity change, negative = inhibition [4] -13.7% | activity, negative = inhibition [5] -2.3% | Potency [6] > 46 µM | Potency [7] | Potency [8] | outcome [9]

COc1cccc(Nc2ncc3nc(CCc4ccccc4)c(=O)n(CCC#N)c3n2)c1
inactive: Potency [1] > 11.4 µM | activity change, negative = inhibition [2] -11.6% | Potency [3] | activity change, negative = inhibition [4] -14.1% | activity, negative = inhibition [5] -2.69% | Potency [14] > 9.22 µM | Potency [6] > 46 µM | Potency [7] | Potency [10] | outcome [9]

COc1ccc(C(=O)N2CCC3(CCCN(C)C3)CC2)cc1
inactive: Potency [1] > 11.4 µM | activity change, negative = inhibition [2] 2.83% | Potency [3] | activity change, negative = inhibition [4] 0.644% | activity, negative = inhibition [5] -7.5% | Potency [6] > 46 µM | Potency [7] | Potency [8] | outcome [9]

COC(=O)N1CCC2(CC1)CN(C(=O)Nc1ccc(OC)cc1)C2
inactive: Potency [1] > 11.4 µM | activity change, negative = inhibition [2] -27.1% | Potency [3] | activity change, negative = inhibition [4] 14.1% | activity, negative = inhibition [5] -0.967% | Potency [6] > 46 µM | Potency [7] | Potency [8] | outcome [9]

N#Cc1cccc(-c2nc(Nc3ccccc3)c3ccccc3n2)c1
active: Potency [3] 1.26 µM
inactive: Potency [1] > 11.4 µM | activity change, negative = inhibition [2] 3.06% | activity change, negative = inhibition [4] 15.5% | activity, negative = inhibition [5] 8.9% | Potency [14] > 46 µM | Potency [6] > 46 µM | Potency [7] | outcome [13] | outcome [9]

COc1ccc(NC(=O)N2CCC3(CC2)CCN(C(=O)c2ccco2)CC3)cc1
active: Potency [3] 20 µM
inactive: Potency [1] > 11.4 µM | activity change, negative = inhibition [2] -4.61% | activity change, negative = inhibition [4] 3.53% | activity, negative = inhibition [5] -1.71% | Potency [6] > 46 µM | Potency [7] | Potency [8] | outcome [9]
